According to the supplement of paper PMC11417369:
± gives the standard deviation of the averaged measurements. In all, about 25,000 sequences were measured (“ln(normalized median fluorescence intensity)”: median about 10, highest 2% from about 12 on). What follows is part of a selection rich in the highest values, with near analogues and random picks from the rest.

The sequences below were run on PfAP2-G AP2 domain (GST-tagged) (assay: gcPBM binding intensity (ln(normalized median fluorescence intensity)); higher = stronger DNA binding).
Method in brief: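 Binding intensity is defined as the maximum Masliner-normalised natural-log median intensity across replicate spots for either probe orientation. It was measured on an Agilent 4 × 180k array of primer-extended double-stranded 36-bp intergenic genomic probes and negative controls, to which GST-tagged P. falciparum DNA-binding domains made in E. coli were applied for 1 h in 1× PBS with 1% milk, 0.2 mg/ml BSA, 0.5% salmon testes DNA and 0.03% Triton X-100. Detection was by Alexa488 anti-GST antibody and scanning at 488 nm.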

Row | Sequence | gcPBM binding intensity (ln)
1 | ATAAAATAATTAATGGGTACATAATTAAATAAAGAG [XGTACX_site3309] | 11.3 ± 0.66
2 | ATATAATATTACACAAGTACAAAAATTAATACTAAA [XGTACX_site482] | 11.1 ± 0.61
3 | TCTTTTGTTTAACCTACATGCAGAATATAAGTCTTC [TGCATGCA_site99] | 10 ± 0.2
4 | TACATATTTTTTATATGTACATATTTTTTATGTGTA [XGTACX_site442] | 11.4 ± 0.77
5 | TATATATATATATATACATGCATACATATACATACA [TGCATGCA_site897] | 10 ± 0.22
6 | AATAATAACTGTAGGTGTACGTAAAAAAAAAATTAT [XGTACX_site3133] | 11.7 ± 0.96
7 | GCAAATGTGAAAACGTGTACACATTTTATTTAATTT [XGTACX_site8000] | 11.7 ± 1
8 | ATATTAATATATGTGGCACACATGTGGAGTCCTATT [CACACA_site213] | 10.7 ± 0.43
9 | AAAAAAAAAAAAAAAAGTACACATCATTTTATGAAA [XGTACX_site1402] | 11.7 ± 0.76
10 | AAAAGAAAAGAGAGGAGTACAAAATATAATTATCTA [XGTACX_site5172] | 11.3 ± 0.76
11 | TTATTAAAACAAAATGTACACACATATAATTTAATG [CACACA_site8193] | 11.3 ± 0.73
12 | AAATTATATATGATGTGTACATAAATATATACACAT [XGTACX_site8761] | 11.4 ± 0.83
13 | TTTGTTGGTATGGTTACACACATTTAGGAAATAAAA [CACACA_site1411] | 10.4 ± 0.34
14 | TAAAATATATTTTTCTGTACACAAAAATATATTAAA [XGTACX_site2813] | 11.5 ± 0.96
15 | GGGGGGAGGGTGAATACACACGTAATAATCATAAAC [CACACA_site8502] | 11.6 ± 0.79
16 | ATTTTTTTTTTTTATAGTGGATCCACATTTGCCATT [CACACA_negctrl_site1284] | 10.3 ± 0.36
17 | TATATTTTTTTAAAAAGTACTTTGTATATATATATA [XGTACX_site1300] | 11.1 ± 0.83
18 | ACATAATAAAAATAAATTCATAAGTAAATAAATAAA [TGCATGCA_negctrl_site186] | 9.88 ± 0.24
19 | CAGAAATATTAATGCTGTACGGAATACATATATTTT [XGTACX_site539] | 10.9 ± 0.6
20 | ATTTTTTTTGCTAAGTGTACACAAATGTTTATTAAT [XGTACX_site7440] | 11.7 ± 0.81
21 | TATTTTTTTTTTTAATGTACAAACAAATTATGTTGG [XGTACX_site2873] | 10.8 ± 0.57
22 | TACATATAAAAGTACACACACACACCCATATATATA [CACACA_site941] | 11.6 ± 1.1
23 | TCAAAAATAAAGATCACACATATATATATATATATA [CACACA_site4381] | 10.3 ± 0.99

Row | Sequence | gcPBM binding intensity (ln)
24 | ATATAAATGAATATATGTACATATATATATATATAT [XGTACX_site6361] | 11.2 ± 0.52
25 | GAATGTCTAATTTTGATGCACACTTTTGTGCAATTA [CACACA_site2902] | 10.2 ± 0.24
26 | ATATATATATATTTATGTACATATACATAATGTATA [XGTACX_site6387] | 11.2 ± 0.76
27 | ATTAAAATAATACGTACACACATGTATAATACATAT [CACACA_site1005] | 11.5 ± 0.91
28 | TAAGAAATAAATAGTACACACATAGACACCCACCGA [CACACA_site1516] | 11.5 ± 0.93
29 | TTGTGTCATATATTTTGTAATCAAAATAATTTTATT [TGCATGCA_negctrl_site307] | 10.1 ± 0.37
30 | ATTCATAAAAAGAGGTGTACATTAATATAATATATA [XGTACX_site8283] | 11.5 ± 0.95
31 | ATATATATATAGTGTTGTACATTTAAAAATAATATA [XGTACX_site2627] | 11.2 ± 0.78
32 | ATATAAATAAAAAAAAGTACATAATATATAAAAATA [XGTACX_site3065] | 11.5 ± 1
33 | TTCCAAAATTGCACATGTACAAAATTCTCCAATATG [XGTACX_site3419] | 10.9 ± 0.62
34 | TAAGTATAAAAAAATAGTACAATTATGAAATATCGT [XGTACX_site2529] | 11.2 ± 0.71
35 | ATTCGGATCTATAAGTGTACACAATCTAGCGAAAAG [XGTACX_site3088] | 11.5 ± 0.83
36 | GGTGTTAAAAAATACACACACAAAAAAAAAAAAAAA [CACACA_site138] | 9.95 ± 0.51
37 | ATTTTAGAATTTAATACACACAAAAAAAAAAAATTA [CACACA_site3704] | 10 ± 0.33
38 | ATAAGAAAAAGACACACACACAAAAAAAAAAAAAAA [CACACA_site2828] | 9.95 ± 0.49
39 | AATGGAAATTTTTCTTGTACACATATATGACATGTT [XGTACX_site1691] | 11.3 ± 0.86
40 | ATAGAATACATATATGAACACACAGAGTTTTAAAAA [CACACA_site8879] | 10.15 ± 0.042
41 | ATATATATATATAATGCACACATTATGAATTATGTA [CACACA_site3384] | 9.9 ± 0.42
42 | TGACATATAAAATATTCACACACAAGTTATAGTTCT [CACACA_site9209] | 9.74 ± 0.11
43 | AACGATATAGGTACTACACACATTATGTCATCCTAT [CACACA_site7205] | 11.2 ± 0.77
44 | TGATCTTTACACATATTATATATATATAAAAAAAAA [XGTACX_negctrl_site360] | 9.99 ± 0.26
45 | TCTTATGATGGAATGTTAAATATTACATTTTGTTTA [TGCATGCA_negctrl_site503] | 9.51 ± 0.22
46 | TATTGTTCTTATTTAGTGCATATATAATATAATATA [GTGCAC_site9827] | 10.3 ± 0.33

Row | Sequence | gcPBM binding intensity (ln)
47 | TTTTTTTTCTCACAAAAAATAATTAACAAAAAGGAA [XGTACX_negctrl_site154] | 10.2 ± 0.32
48 | CGATATGTTCAATATTGTACTATTTATAATAATATG [XGTACX_site3051] | 11 ± 0.69
49 | TATTTGATAAAAAAAAGTACTAGAATTTCGCTTTTG [XGTACX_site7754] | 11.1 ± 0.7
50 | TATATTTACATTGTAACACACATGAAATATATATAT [CACACA_site61] | 9.93 ± 0.2
51 | GATTATTTTATAAGTACACACATTTATATATAATAA [CACACA_site2573] | 11.5 ± 1.1
52 | ATACGCACACATATATGTACATATTGTATATATATA [XGTACX_site3962] | 11.2 ± 0.71
53 | ATAGAATAATATTGTAGTACTAAAAATATTCATTTT [XGTACX_site6447] | 11.4 ± 0.92
54 | TATTTTTAAAATATAAGTAAAAAAATAATATAAACT [TGCATGCA_negctrl_site283] | 10.1 ± 0.11
55 | TATATTTTATATTAGTGTACAAATTTCATTTTTCAT [XGTACX_site2204] | 11 ± 0.5
56 | TAAAAATAATATATTTGTACATATGTGTATACATAA [XGTACX_site741] | 10.7 ± 0.38
57 | TTAATATATTATATTTGTACATATATATATATACAA [XGTACX_site4798] | 10.9 ± 0.62
58 | TTTTCTTTTTTCTGTTGTACTAAAAATAATTTTGTA [XGTACX_site5171] | 11.3 ± 0.87
59 | AAAATATATATATATATATATATATGTATACTCCTA [XGTACX_negctrl_site312] | 10 ± 0.29
60 | ATATAAATATTTATTAGTACACATTAGTGTAGTTTT [XGTACX_site4493] | 11.5 ± 0.88
61 | ATATATATATATATGTGTACACAACAAAATAAAAAA [XGTACX_site7378] | 11.7 ± 0.79
62 | TATATATATATTTATACACACATTAGTGTATACATG [CACACA_site2950] | 10.3 ± 0.22
63 | ATTTATTTCAATAAACTTCTTTTCTTTAACAATTAC [CACACA_negctrl_site1222] | 9.845 ± 0.035
64 | AAAAAAAAAAAAAGTACACACTTTTGCGTACAAGTA [CACACA_site5672] | 11.9 ± 0.83
65 | CAGTTATTTTAATGTGGTACACAATTTTAAAATTAT [XGTACX_site8571] | 11.5 ± 0.93
66 | GAAATGTACAAATACGTACACACATATATATATATA [CACACA_site1541] | 11.6 ± 0.99
67 | TTATATTTATATTTATGTACATATTTTGTGTGAAAA [XGTACX_site2367] | 11.4 ± 0.97
68 | AAACCAAAAATAACACGTACAAAAATAAAAAGTATA [XGTACX_site4261] | 11.2 ± 0.74
69 | GCACTCGTAAAAAGCACACATATAAAAACATTTATA [CACACA_site322] | 10.2 ± 0.26

Row | Sequence | gcPBM binding intensity (ln)
70 | ATGTGATATAAGTACACACACATATGTATTTATAAC [CACACA_site6942] | 11.5 ± 0.8
71 | TGGAATAATACGCGTACACACATATAAATATTAATA [CACACA_site6211] | 11.7 ± 0.91
72 | TATAGGTATGTATGTACACACAAAAAATGGAATATA [CACACA_site7704] | 11.4 ± 0.76
73 | TAAATAAAAATACAGTGTACTTTTTTCTATTTAAAA [XGTACX_site3288] | 11.7 ± 1.2
74 | ATATATATATATATATGTACTTATTTATTTTATATA [XGTACX_site8810] | 11.5 ± 1.1
75 | ATATAGTAAATTGGTAGTACATAAAATGATTTTATG [XGTACX_site4143] | 11.6 ± 0.95
76 | AAAAATAGTATAAGTAGTACAACTGAAAAGTTATGT [XGTACX_site7488] | 11.6 ± 0.86
77 | AATCAAAAAAAATGTTGTACGCCTAATTATAATTAA [XGTACX_site8906] | 11.6 ± 0.8
78 | TATTATAATATTTATACACACATAATTTTGATAAAT [CACACA_site583] | 9.95 ± 0.16
79 | CTTTAACCTTTTTATTGTACTTTTAATATTTTAAAA [XGTACX_site4457] | 11.4 ± 0.86
80 | ATATATATATATATATGTACATATTTTATTTAATTT [XGTACX_site1807] | 11.2 ± 0.69
81 | TTACTTATAAATAAATATACAAAAATGTTATATATA [XGTACX_negctrl_site223] | 9.625 ± 0.078
82 | TAATATATTTATAAGTGTACACATTATATAAATCCC [XGTACX_site8875] | 11.7 ± 0.74
83 | TAAATTATAATATGCACACAAAATGTTATATTAAAA [CACACA_site376] | 9.97 ± 0.26
84 | ATGAATTAACCTAATCGTACAATAAATATTATTATA [XGTACX_site596] | 11 ± 0.81
85 | TATATATATATGTGCACACATAATAAAAAAAAAAAT [CACACA_site3831] | 10.6 ± 0.69
86 | CGTTATATATTTTATAGTACTTTTTGTAAATTTTTT [XGTACX_site7682] | 11.1 ± 0.67
87 | TATTTTTCCATTGGGGGTACATGTGTTATATTTATT [XGTACX_site5914] | 11.7 ± 0.88
88 | TGTTTATTTTTAAAAAGTACATATTTAAAAAACTTC [XGTACX_site271] | 11.4 ± 1
89 | TAATATGAAAAGTGTACACACGCACAGACAAAAAAA [CACACA_site5594] | 11.6 ± 0.95
